Compounds without any hit were thinned out: in the full panel of roughly 83,000, 20% have a hit.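 Interpretation: 100, growth as untreated; towards 0, rising growth inhibition; 0, no net growth; 0 to -100, cell death. Compounds scoring below 10 were considered active.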 Unmarked numbers belong to inactive results. Active and inactive are the calls of the source.
test system: MDA-MB-468 breast; assay: NCI-60 one-dose screen, 48 h (100 = growth as untreated, 0 = no growth, -100 = all killed); details: 10 µM unless noted

| Compound | growth |
| --- | --- |
| COc1ccc(/C=C(\C#N)c2ccc(OC)cc2)cc1 | 7.49% (active) |
| Fc1ccc(-c2nc(-c3nc4ncccc4[nH]3)cc3c2[nH]c2ccccc23)cc1F | 49.5% |
| Cc1nc2sc(C(=O)Nc3ccccc3Cl)c(N)c2cc1C(C)O (stereo not given) | 70.1% |
| O=c1c2ccccc2nc(SCCN2CCCCC2)n1CCc1ccccc1 | 92% |
| O=c1nc2sc3nc4ccccc4cc3cc-2s1 | 124% |
| CCN(CC)CCCCCNc1cc(OC(=O)c2ccc(Cl)cc2)cc2cccnc12 | 71.6% |
| CCOC(=O)c1c(Cl)c2c(n1Cc1ccccc1)-c1oncc1CCC2 | 56% |
| CC(=O)c1cc2c(N)c(C(=O)Nc3cccc4ccccc34)sc2nc1C | 4% (active) |
| C#Cc1ccc(-n2c(/C=C/c3ccc(C(F)(F)F)cc3)nc3ncccc3c2=O)cc1 | -9.87% (active) |
| C=CCNc1ccc2c3c(cccc13)C(=O)N(N1C(=O)c3cccc4cccc(c34)C1=O)C2=O | 101% |
| C#CC(F)(F)[C@]1(O)CC[C@H]2[C@@H]3CCC4=CC(=O)CCC4=C3[C@@H](c3ccc(C(C)=O)cc3)C[C@@]21C | 81.3% |
| CCCCOC(=O)Oc1ccc(C(=O)Oc2ccc(OCC)cc2)cc1 | 113% |
| COc1ccc(-c2nc(SCCC(C)C)nc(Nc3ccc(F)c(Cl)c3)c2C#N)cc1 | 71.5% |
| O=C(Nc1cccc([N+](=O)[O-])c1)c1cc2ccccc2cc1O | -42.8% (active) |
| COc1ccc(/C=N/NC(=O)c2[nH]c3ccc(Br)cc3c2-c2ccccc2)o1 | 13% |
| C#Cc1nc(C2=C(C)C(O)CC2)cs1 (stereo not given) | -91.7% (active) |
| N#Cc1c(N)nc(N)nc1Nc1ccc(Br)cc1 | 89.6% |
| CCCNS(=O)(=O)c1ccc(Cl)cc1 | 102% |
| CCCCCCc1nc2nc(Cl)c(Cl)nc2[nH]1 | 31.1% |
| CC[N+]1(CC)CC[N+]2(CCCC(C)CC2)CC1 (stereo not given) | 108% |

| Compound | growth |
| --- | --- |
| CC/C=C\C/C=C\C[C@H]1C/C=C2/C(=O)C=C[C@@H]2C/C=C\CCC(=O)O1 | -8.25% (active) |
| C[C@@H]1CCC[C@H]1CC(N)C(=O)O (stereo not given in full) | 92.8% |
| Clc1ccc(-c2nc(-c3cccs3)no2)cc1 | 44.7% |
| c1cnc2[nH]cc(-c3csc(-c4cn(CCCN5CCOCC5)c5ccccc45)n3)c2c1 | 26.2% |
| Cc1ccc(S(=O)(=O)n2cc(C3C(Cl)C(=O)N3c3ccc(N4CCOCC4=O)cc3)c3ccccc32)cc1 (stereo not given) | 67.6% |
| FCOC(C(F)(F)F)C(F)(F)F | 108% |
| O=S(=O)(NCCCNc1nccc(-c2[nH]c(-c3ccccc3)nc2-c2ccc(F)c(O)c2)n1)c1cccc2ccccc12 | 48.8% |
| NC(=O)OCCO | 113% |
| CCOC(=O)C1=C(C)NC(SCc2nnc(-c3ccc(Cl)cc3)o2)=NC1c1ccc(Br)cc1 (stereo not given) | 58.2% |
| COc1ccc(-c2nnc(-c3ccc4c(c3)nc(-c3ccccc3)n4C3CCCCC3)o2)cc1 | 83.8% |
| CN1CCN(c2ccc(NC(=O)c3nc4ccc5[nH]ncc5c4c4c3CCCC4)cc2C(F)(F)F)CC1 | 44% |
| COc1ccc(/C=N/C2=C(C#N)C(c3ccccc3)c3ccc4ccccc4c3O2)cc1 (stereo not given) | 17.9% |
| CS(=O)(=O)c1ccc(-c2cnn3ccc(-c4cccc(S(=O)(=O)C5CC5)c4)nc23)cc1 | 27.7% |
| CC(NC(N)=S)c1ccccc1 (stereo not given) | -11.5% (active) |
| CCOC(=O)C1=C(c2ccccc2)N=c2s/c(=C/c3ccc(Br)cc3)c(=O)n2C1c1ccc(O)cc1 (stereo not given) | 83.7% |
| COc1cc(-c2nc(SCC(=O)Nc3ccc(C(C)=O)cc3)[nH]c(=O)c2C#N)cc(OC)c1OC | -12.8% (active) |
| N#Cc1cnc2cc(OC[C@@H](O)CO)c(NC(=O)C3CCCC3)cc2c1Nc1ccc(OCc2cccc(F)c2)c(Cl)c1 | -20.9% (active) |
| CCOCc1nc2ccccc2c(=O)[nH]1 | 98.7% |
| COc1ccc(-c2nnc(COc3ccc(NC(=O)Nc4cccc(C(F)(F)F)c4)cc3F)o2)cc1 | 46.1% |
| COc1ccc(/C=C/C(c2cc(OC)c(OC)c(OC)c2)n2cncn2)cc1 (stereo not given) | 40.9% |

Reference: PubChem BioAssay (NCI)
